Marburg entry inh: inhibitors of Marburg virus binding or cell entry; Marburg virus pseudotyped entry inhibition, cell reporter; Potency, µM (titrated, usually from 37.8 µM), for the others: top-dose activity change, negative = inhibition, actives largely listed as inhibitors; hit rate 1.8% among 300,000; AID 540276; calls by dose curve; tested in HEK293 cells; further: potency means the concentration at half of the fitted maximal effect; on the % scale 0 is the no-effect control and ±100 the full control effect
Lassa entry inh: blocks Lassa virus binding to or entry into cells. Lassa virus pseudotype entry inhibition, cell reporter. Potency, µM (series often up to 37.9 µM), without a hit: at the top dose activity change, negative = inhibition, usual class: inhibitors. hit rate 1.2% among 300,000; calls by dose curve; tested in HEK293 cells; further: potency means the concentration at half of the fitted maximal effect; on the % scale 0 is the no-effect control and ±100 the full control effect; nearly all actives have a fitted effect of over 50% in size
Cycloheximide cs: counter-screen hit for Shiga toxin inhibitors, cycloheximide; cell reporter, cycloheximide protein synthesis inhibition counterscreen; max response, %; hit rate 12% among 300,000; AID 2314; in the data active means max response mostly above about 13%, no sharp cut-off; inactive means mostly below about 14%; further: read at 38.3 µM for the half of the compounds with a filed dose; 0% is about no effect
Shiga toxin inh: inhibitors of Shiga toxin in Vero cells; Vero cells, Shiga toxin protein synthesis inhibition reporter; inhibition, % at 38.7 µM; hit rate 9.2% among 290,000; AID 2315; in the data active means inhibition mostly above about 28%, no sharp cut-off; inactive means mostly below about 43%; further: 0% is about no effect
The depositor's hits bear a star; ? = inconclusive; nt = no result given; [ ] = remark or other dose. Sampled rows, rich in hits. Any-hit rate of the full collection: about 12%.

SMILES | Marburg entry inh | Lassa entry inh | Cycloheximide cs | Shiga toxin inh
Cc1ccc(-c2c(CN3CCN(c4cccc(C)c4C)CC3)csc2C)cc1 | nt | 22%[46.1 µM] | nt | nt
O=S(=O)(c1ccccc1)c1nc(-c2cccs2)oc1NCC1CCCO1 (centres undefined) | 6% | -10% | -1 | 4
Nc1cc(-c2ccc(Cl)cc2)nn1-c1ccccc1 | ? | 4%[46.1 µM] | 43* | 72*
O=C(CCc1ccc(CCC(=O)c2cccs2)s1)c1cccs1 | 11% | ? | 22* | 53*
Cc1c(C)n(C)c2ccc(C(=O)NCCc3ccco3)cc12 | nt | nt | 39* | 69*
C/C(=N\NC(=O)c1cccnc1)c1cc(C)oc1C | 4% | ? | 11 | 47
Cc1cc(C)nc(Oc2ccc(Br)cc2Br)n1 | -4%[46.1 µM] | 7% | 25* | 77*
COCCNC(=O)[C@@]1(Cc2ccccc2)C=C[C@@H](C)N1C(C)=O | 18% | ? | 38* | 45*
CCCCn1cc[n+](C)c1 | nt | nt | -6 | 5
N#Cc1ccccc1NC(=O)C(=O)NCCCN1CCCC1=O | 20% | 7% | nt | nt
O=C(Nc1c(-c2ccccc2)nc2ncccn12)c1cc2ccccc2oc1=O | 16% | 0% | 36* | -18
O=C(N/N=C/c1cccs1)c1ccc2c(c1)OCO2 | ? | ? | 25* | 34
CC(=O)Nc1ccc(-c2csc(NC(=O)Cc3cccc(F)c3)n2)cc1 | ? | ? | -2 | 18
N/C(Cc1cccs1)=N\OC(=O)COc1ccc(Cl)cc1Cl | ? | 20% | 59* | 127*
O=C(NCc1ccccc1Cl)C1CCCN(c2ncnc3onc(-c4ccc(F)cc4)c23)C1 (centres undefined) | nt | 11%[46.1 µM] | nt | nt
Cc1ccc(-c2ccc(C(=O)Nc3ccccc3)o2)c2ccccc12 | -19% | ? | 36* | 67*
CC(=O)Nc1ccc(S(=O)(=O)N[C@@H](C)C(=O)N2CCN(c3ccccn3)CC2)cc1 | 5%[46.1 µM] | -16% | nt | nt
CCOC(=O)C1(Cc2cccc(Cl)c2)CCCN(C(=O)c2cc(C)on2)C1 (centres undefined) | -25% | ? | 28* | 59*
Cc1cc(N)ccc1N=Nc1c(C)n(C)n(-c2ccccc2)c1=O | -5% | 5% | 31* | 29
COc1ccc(Cc2nnc(NC(=O)c3cccc([N+](=O)[O-])c3)s2)cc1 | 9% | 5% | 23* | 32
CS(=O)(=O)c1ccccc1COC(=O)Nc1ccc(Cl)cc1 | ? | 24% | 21* | 36
COc1ccc(CNC(=O)Cn2nnc(-c3ccc(NC(=O)C4CCCCC4)cc3)n2)cc1 | ? | -11% | 21* | 23
Cc1nccc(-c2cccc(N/N=C(\C#N)C(=O)c3ccccc3)c2)n1 | nt | nt | -3 | -8
Cc1ccc(C2(C)NC(=O)N(CC(=O)NCc3ccccc3Cl)C2=O)cc1 (centres undefined) | ? | -9% | 12* | 2
BrCC1C[n+]2c(SCc3ccccc3)nc3sc4c(c3c2O1)CCCC4 (centres undefined) | ? | -2% | 31* | 80*
SMILES | Marburg entry inh | Lassa entry inh | Cycloheximide cs | Shiga toxin inh
O=C(Cc1cccs1)Nc1nc2c(ccc3ccccc32)s1 | ? | 7.9µM* | 34* | 86*
COc1ccc(OC)c(NC(=O)CCCC(=O)NC2CCCCC2)c1 | nt | nt | 1 | -10
Cc1ccc(/C=N/Nc2nc3ccccc3s2)o1 | ? | 3.2µM* | 43* | 75*
COc1ccccc1OCC(=O)NCC1(N2CCOCC2)CCCCC1 | -15%[46.1 µM] | -11%[46.1 µM] | nt | nt
Cc1onc(-c2ccccc2)c1CNS(=O)(=O)c1cccc(Br)c1 | ? | -10% | 1 | 11
Cc1cccc(OCC(=O)O/N=C(\N)c2ccncc2)c1 | 2%[46.1 µM] | 13%[46.1 µM] | 20* | 59*
CCOC(=O)C1CCCN(C2CC(=O)N(c3ccc(N4C(=O)CC(N5CCCC(C(=O)OCC)C5)C4=O)cc3)C2=O)C1 (centres undefined) | nt | nt | -4 | -12
O=C(CSc1ccccc1)N1CCCC(Nc2ccccc2)C1 (centres undefined) | nt | nt | -1 | -2
Cc1cc2c(c(C)nn2-c2ccccc2)c(=O)o1 | -8% | -14% | -4 | -8
Cc1ccccc1C(=O)N1CCN(c2ccc(NC(=O)Cc3ccccc3)cc2)CC1 | 1% | -15% | 7 | -11
O=C(CCc1nnc(CCCCc2ccccc2)o1)N(CCO)Cc1ccccc1 | ? | -20%[46.1 µM] | -2 | 1
Cc1ccc(-n2ncc3c(NNC(=O)c4ccco4)ncnc32)cc1C | nt | nt | 25* | 56*
CCn1cc(CNC(=O)c2ccc3nc(Cc4ccc(OC)cc4)oc3c2)cn1 | -21%[46.1 µM] | -25%[46.1 µM] | 20* | 15
COc1cccc(-c2noc(C3CCCN(C(=O)c4cccc(F)c4)C3)n2)c1 (centres undefined) | nt | nt | 35* | 45*
CCN(CC)S(=O)(=O)c1ccc(C(=O)Oc2cc(C)[nH]c(=O)c2[N+](=O)[O-])cc1 | nt | nt | -4 | -13
Nc1cc(N)nc(SCC(=O)Nc2ccc3c(c2)OCO3)n1 | 9%[46.1 µM] | 1% | 6 | -1
Cc1ccccc1Nc1nnc(SCC(=O)NCC2CCCO2)s1 (centres undefined) | -20% | -1% | nt | nt
CN(C(=S)NC(=O)c1ccccc1Br)C1CCCCC1 | -8% | 10% | 4 | 25
Cc1ccc(C)c(C2=NNC(=O)CC2)c1 | 6% | 5% | nt | nt
O=C(Nc1ccc(-c2nc3ccccc3[nH]2)cc1)c1ccc(N2C(=O)CCC2=O)cc1 | -1% | 0% | -4 | -7
CCOC(=O)CSc1nc2cc(OCC)ccc2cc1C#N | ? | ? | 65* | 88*
O=C(CN1C(=O)CCc2cc(S(=O)(=O)N3CCOCC3)ccc21)NCc1ccc(Cl)cc1 | nt | 16%[46.1 µM] | nt | nt
CCOc1cc(/C=N/Nc2ncnc(Cl)c2N)ccc1O | 0% | 8% | 35* | 57*
CC(=O)Nc1nc(-c2ccc(Br)s2)cs1 | 39% | -14% | 25* | 63*
CCN(CC)S(=O)(=O)c1cc(C(=O)Nc2ccc(Cl)cn2)ccc1C | ? | ? | 33* | 79*
SMILES | Marburg entry inh | Lassa entry inh | Cycloheximide cs | Shiga toxin inh
CC(Sc1cccc(C(F)(F)F)c1)C(=O)NC(N)=O (centres undefined) | 1% | 4% | -4 | -15
O=C(Cc1ccccc1)Nc1nnc(-c2cccs2)s1 | -29% | -18% | 25* | 40
Cc1cc(CN2CCN(CC(=O)Nc3cc(C(F)(F)F)ccc3-n3cncn3)CC2)no1 | -9% | 6% | nt | nt
Cc1onc(C(=O)Nc2sc3c(c2C(N)=O)CCCC3)c1[N+](=O)[O-] | nt | nt | 20* | 34
Oc1ccc(NCc2cccc(OCc3ccc(F)cc3)c2)cc1 | nt | nt | 24* | 45*
COC(=O)C/C=C/[C@@H](C)[C@@H](Cc1ccccc1Br)OC | -4%[14.2 µM] | nt | nt | nt
COc1ccc(/C=C/c2nnc(NC(=O)CC(C)C)s2)cc1 | 16%[46.1 µM] | -7% | -2 | 30
O=C(N/N=C/c1ccc(-c2cccc([N+](=O)[O-])c2)o1)c1cccs1 | ? | -3% | 13* | 6
Cc1ccc(OCCCCn2cnc3ccccc32)cc1 | -7%[46.1 µM] | -1%[46.1 µM] | 40* | 88*
NC(N)=N/N=C/c1cc([N+](=O)[O-])ccc1O | ? | 21% | 12* | 11
COc1cc(/C=N/Nc2ccc3ccccc3c2)ccc1OC(=O)c1ccco1 | ? | 0% | 29* | 41*

Bioassay records (PubChem BioAssay)
